Experimental findings from PubChem BioAssay (NCI) are described below.

The panel holds about 83,000 compounds, 20% with a hit somewhere; the sample as a whole holds those more often.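 Step 1: grow cells in 96-well plates. Step 2: add test compound at a single concentration. Step 3: incubate 48 h. Step 4: record percent growth.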 A number with no mark means an inactive call. Active and inactive are the calls of the source. Rule for the calls: active = growth percent below 10; inactive = the rest.

Assay in all cases: NCI-60 one-dose screen, 48 h (100 = growth as untreated, 0 = no growth, -100 = all killed)
Common to all, as to conditions: 10 µM unless noted

The subject of test [1] is DU-145 prostate.
Test [2] deals with K-562 leukemia.
The test system of test [3] is MALME-3M melanoma.
The test system of test [4] is MDA-MB-231 breast.
For test [5], the system named is RXF 393 renal.
The subject of test [6] is SF-268 CNS.
Test [7] deals with SF-295 CNS.
For test [8], the system named is SF-539 CNS.
In test [9] the test system is UACC-257 melanoma.
The test system of test [10] is M14 melanoma.
Test [11] relates to HCT-15 colon.
Test [12] has as its system HT29 colon.
The subject of test [13] is SNB-75 CNS.
The test system of test [14] is SNB-19 CNS.
The test system of test [15] is U251 CNS.
The subject of test [16] is PC-3 prostate.
Test [17] deals with SK-MEL-5 melanoma.
Test [18] deals with UACC-62 melanoma.
Test [19] relates to LOX IMVI melanoma.
The subject of test [20] is SK-MEL-28 melanoma.

As to `O=C(Nc1cccc(Cl)c1)Nc1cccc(Cn2c(=O)[nH]c3ccc(Oc4ncccn4)cc3c2=O)c1`, the growth in test [1] was 37.3%; in [2], 26.3%; in [3], 58.9%; in test [4], 53.4%; in test [5] it was 67.5%; in test [6], 30.8%. Besides, the growth in test [7] is 36.2%; in test [8], 62.8%; in test [9], 23.7%; in [10], 53%; in test [11], 80.6%; in test [12] it was 38.8%. Moreover, the growth in test [13] was 57.8%; in test [14], 55.6%; in test [15] it was 31.3%; in test [16], 36.5%; in test [17], 25.5%; in [18], 49.3%. In addition, the growth in [19] was 49.7%; in [20], 59.1%.

For the compound `Cc1cc(N2CCN(CC(=O)Nc3ccc4c(ccn4C)c3)CC2)nc(N2CCCCCC2)n1`, the growth in [1] is 94.2%; in test [2], 65.6%; in [3] it was 93.6%; in test [4] it was 101%; in test [5], 86.2%; in test [6], 102%. Besides, the growth was 98.9% in [7]; 110% in test [8]; 91.9% in [9]; 98.7% in [10]; 79% in [11]; 56.9% in test [12]. Besides, the growth in [13] is 90.1%; in test [14], 89.1%; in test [15], 85.9%; in test [16], 82.8%; in test [17] it was 92.1%; in test [18], 84.3%. In addition, the growth in [19] is 92.8%; in [20], 96.9%.

Consider `O=C1Nc2ccccc2/C1=C/c1cccn1CCCCn1c2ccccc2c(=O)c2ccccc21`, for which the growth in [1] was 94.2%; in test [2], 59.5%; in test [3] it was 91.9%; in test [4], 64.7%; in test [5] it was 88.1%; in test [6] it was 83.1%. In addition, the growth was 101% in test [7]; 93% in test [8]; 105% in test [9]; 85.1% in test [10]; 31.7% in test [11]; 89.1% in [12]. Moreover, the growth was 78% in test [13]; 98.4% in [14]; 95.1% in test [15]; 55.1% in test [16]; 38.6% in [17]; 51.8% in [18]. For the same compound, the growth is 82.5% in test [19] and 105% in [20].

On to `COc1ccc(/C=C(\C#N)n2nnc3ccc(Cl)cc32)cc1`, for which the growth in test [1] is 64.5%; in test [2], 21.2%; in test [3], 79.5%; in test [4], 76.1%; in test [5], 48.7%; in test [6], 76.1%. Moreover, the growth in test [7] is 85.7%; in test [8], 53.2%; in test [9], 76.3%; in [10] it was 58.1%; in [11], 38.9%; in [12], 26.3%. Besides, the growth is 20.4% in test [13]; 55.2% in test [14]; 61.7% in test [15]; 63.7% in test [16]; 81.7% in [17]; 62.3% in test [18]. Also, the growth in test [19] was 56.9%; in test [20], 71.4%.

Turning to `CC(=O)O[C@H]1CC2CCC3C(CC[C@@]4(C)C3C[C@H]([N+]3(C)CCCCC3)[C@@H]4OC(C)=O)[C@@]2(C)C[C@@H]1N1CCCCC1` (stereo not given in full), the growth is 120% in test [1]; 104% in test [2]; 121% in [3]; 91% in test [4]; 113% in test [5]; 115% in test [6]. For the same compound, the growth in test [7] is 96.4%; in [8], 110%; in test [9], 98%; in test [10] it was 106%; in test [11] it was 118%; in [12] it was 105%. In addition, the growth is 99.6% in test [13]; 100% in test [14]; 90.8% in test [15]; 92.8% in [16]; 112% in test [17]; 92.6% in test [18]. For the same compound, the growth in [19] was 95.2%; in [20] it was 108%.

`COc1c(B(O)O)cccc1-c1nc2c(F)cc3[nH]ncc3c2c2c1CCCC2`: the growth was 7.77% (active) in [1]; 11.3% in test [2]; -15.1% (active) in test [3]; 12.4% in test [4]; -45% (active) in test [5]; 12.3% in test [6]. Moreover, the growth in test [7] was 7.58% (active); in test [8], -28.3% (active); in test [9] it was 20.3%; in test [10], 11.3%; in test [11], 0.465% (active); in test [12], 6.27% (active). Besides, the growth is -87.8% (active) in test [13]; 6.94% (active) in [14]; 13.6% in test [15]; 13.8% in test [16]; -26.3% (active) in [17]; 2.47% (active) in test [18]. Further, the values for the growth in [19] and in test [20] were -35.2% (active) and 2.91% (active), respectively.

In the case of `CCOC(=O)c1c(C(=O)c2cn(C)c3ccc(Br)cc23)c(-c2cn(C)c3ccc(Br)cc23)n(NC(=O)OC(C)(C)C)c1C`, the growth is 97.9% [100 µM] in [1]; 89.1% [100 µM] in test [2]; 32.8% [100 µM] in test [3]; 51.2% [100 µM] in [4]; 24.2% [100 µM] in [5]; 82.4% [100 µM] in test [6]. Further, the growth in [7] was 33% [100 µM]; in test [8], 48.3% [100 µM]; in test [9], 94.8% [100 µM]; in test [10], 82.7% [100 µM]; in [11], 89% [100 µM]; in test [12], 90.5% [100 µM]. Moreover, the growth in test [13] is -27.3% [100 µM] (active); in test [14] it was 50.8% [100 µM]; in test [15], 60.7% [100 µM]; in [16], 61.8% [100 µM]; in test [17], 90.6% [100 µM]; in test [18], 65.7% [100 µM]. The growth is 78% [100 µM] in test [19] and 107% [100 µM] in [20].
